This is an account of results in PubChem BioAssay (NCI).

This is part of a sample that, as a whole, favours compounds with a hit. Of some 83,000 tested, about 20% had one in any assay.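 Interpretation: 100, growth as untreated; towards 0, rising growth inhibition; 0, no net growth; 0 to -100, cell death. Compounds scoring below 10 were considered active.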 A number with no mark means an inactive call. Calls of active or inactive are those of the source.

Some test systems named below: HCT-15 colon; HT29 colon; SNB-75 CNS; SNB-19 CNS; U251 CNS; PC-3 prostate; SK-MEL-5 melanoma; UACC-62 melanoma; LOX IMVI melanoma; SK-MEL-28 melanoma; SK-MEL-2 melanoma; EKVX NSCLC; SN12C renal; UO-31 renal; TK-10 renal; ACHN renal; CAKI-1 renal; A498 renal; CCRF-CEM leukemia; MOLT-4 leukemia.
Assay in all cases: NCI-60 one-dose screen, 48 h (100 = growth as untreated, 0 = no growth, -100 = all killed)
Details in all cases: 10 µM

With `CC1=C2C(=C[C@@](C)(COCOCCCl)[C@@H]2O)C(=O)[C@](C)(O)C12CC2`, the growth is -38.9% (active) in the experiment with HCT-15 colon; -11.9% (active) in the experiment on HT29 colon; -53.2% (active) with SNB-75 CNS; -24.4% (active) with SNB-19 CNS; 1.56% (active) in the experiment on U251 CNS; 0.191% (active) with PC-3 prostate. The growth with SK-MEL-5 melanoma was -62.3% (active); in the experiment with UACC-62 melanoma, -87% (active); in the experiment on LOX IMVI melanoma, -82.2% (active); in the experiment with SK-MEL-28 melanoma it was -82.7% (active); in the experiment on SK-MEL-2 melanoma it was -100% (active); with EKVX NSCLC, -62.1% (active). Besides, the growth in the experiment with SN12C renal is -63% (active); in the experiment with UO-31 renal it was -44.1% (active); in the experiment on TK-10 renal it was -1.02% (active); in the experiment on ACHN renal, -48% (active); in the experiment on CAKI-1 renal it was -14.7% (active); in the experiment with A498 renal it was -31.5% (active). In addition, the values for the growth with CCRF-CEM leukemia and in the experiment with MOLT-4 leukemia were 3.19% (active) and -12.4% (active), respectively.
For `COc1ccc(C2NC(=S)NC(C)=C2C(=O)OC(C)C)cc1OC` (stereo not given), the growth in the experiment on HCT-15 colon is 105%; in the experiment with HT29 colon, 115%; in the experiment on SNB-75 CNS it was 94.9%; in the experiment on SNB-19 CNS, 98.9%; in the experiment on U251 CNS it was 102%; with PC-3 prostate, 96%. For the same compound, the growth with SK-MEL-5 melanoma was 98.9%; with UACC-62 melanoma it was 90.5%; in the experiment on LOX IMVI melanoma it was 99.3%; in the experiment with SK-MEL-28 melanoma, 109%; in the experiment with SK-MEL-2 melanoma, 114%; in the experiment on EKVX NSCLC, 97.9%. The growth is 101% in the experiment on SN12C renal; 83.5% in the experiment with UO-31 renal; 106% with TK-10 renal; 107% in the experiment with ACHN renal; 97.4% in the experiment with CAKI-1 renal; 114% in the experiment on A498 renal. Moreover, the growth was 95.9% with CCRF-CEM leukemia and 102% with MOLT-4 leukemia.
Take `CN1CCN(c2ccc(C(=O)/C=C/c3ccc(OC(F)F)cc3)cc2)CC1`: the growth in the experiment with HCT-15 colon is -49.1% (active); in the experiment with HT29 colon it was 13.4%; in the experiment with SNB-75 CNS it was 73.8%; with SNB-19 CNS, 47.4%; in the experiment with U251 CNS, -15.6% (active); in the experiment with PC-3 prostate, 25.5%. Also, the growth in the experiment with SK-MEL-5 melanoma is 52.9%; in the experiment with UACC-62 melanoma, 44.6%; with LOX IMVI melanoma it was -100% (active); in the experiment with SK-MEL-28 melanoma it was 67.5%; in the experiment on SK-MEL-2 melanoma it was 111%; with EKVX NSCLC, 80.1%. The growth in the experiment on SN12C renal is 26.4%; in the experiment with UO-31 renal it was 31.4%; in the experiment with TK-10 renal, 63.8%; in the experiment with ACHN renal it was 65.5%; in the experiment on CAKI-1 renal, 65.8%; with A498 renal, 51.6%. The results for the growth in the experiment on CCRF-CEM leukemia and with MOLT-4 leukemia were 21.9% and 0.533% (active), respectively.
Consider `COc1ccc([C@H]2C(C(=O)c3ccc(Cl)cc3)C3(N[C@@H]2c2ccccc2)C(=O)Nc2ccc(Br)cc23)cc1` (stereo not given in full), for which the growth was 0.62% (active) in the experiment on HCT-15 colon; -50.6% (active) with HT29 colon; 15.6% with SNB-75 CNS; 20.1% in the experiment with SNB-19 CNS; -18% (active) in the experiment on U251 CNS; 17.9% in the experiment on PC-3 prostate. Moreover, the growth with SK-MEL-5 melanoma was 8.62% (active); with UACC-62 melanoma, -55.4% (active); in the experiment on LOX IMVI melanoma, -100% (active); with SK-MEL-28 melanoma, 18.9%; in the experiment with SK-MEL-2 melanoma, -64.5% (active); in the experiment with EKVX NSCLC it was 6.66% (active). For the same compound, the growth is -81.3% (active) with SN12C renal; 0.589% (active) with UO-31 renal; 9.79% (active) in the experiment on TK-10 renal; 0.391% (active) in the experiment on ACHN renal; 2.8% (active) in the experiment on CAKI-1 renal; -7.09% (active) in the experiment on A498 renal. Besides, the growth in the experiment on CCRF-CEM leukemia is 13.9%; in the experiment on MOLT-4 leukemia it was 12.1%.
As to `Cc1ccc(-c2cc(C(=O)N=Nc3c(O)[nH]c4ccccc34)c3ccccc3n2)cc1`, the growth in the experiment on HCT-15 colon is 7.91% (active); in the experiment on HT29 colon, 37.9%; in the experiment on SNB-75 CNS, 85.7%; in the experiment with SNB-19 CNS, 58%; in the experiment with U251 CNS, 27.2%; with PC-3 prostate it was 48.5%. Further, the growth with SK-MEL-5 melanoma is 36.9%; with UACC-62 melanoma it was 61.6%; in the experiment on LOX IMVI melanoma, -40.4% (active); in the experiment with SK-MEL-28 melanoma it was 59.4%; with SK-MEL-2 melanoma, 101%; with EKVX NSCLC it was 38.4%. Also, the growth with SN12C renal was -9.28% (active); in the experiment on UO-31 renal it was 51.6%; in the experiment with TK-10 renal, 63.4%; in the experiment on ACHN renal it was 25.8%; with CAKI-1 renal, 24.3%; in the experiment with A498 renal, 88.2%. The growth in the experiment with CCRF-CEM leukemia was 22.9%; in the experiment with MOLT-4 leukemia it was 31.7%.
In the case of `O=C(Nc1cccc(C(F)(F)F)c1)c1cncc(C#Cc2cnc3ccc(N4CCOCC4)nn23)c1`, the growth in the experiment with HCT-15 colon was -16.7% (active); in the experiment with HT29 colon, 5.68% (active); with SNB-75 CNS, -39.9% (active); with SNB-19 CNS, -6.03% (active); in the experiment with U251 CNS it was -3.92% (active); in the experiment on PC-3 prostate it was 6.2% (active). Moreover, the growth was -66.9% (active) in the experiment on SK-MEL-5 melanoma; -22.1% (active) with UACC-62 melanoma; -87.9% (active) in the experiment with LOX IMVI melanoma; -17.8% (active) in the experiment with SK-MEL-28 melanoma; -26.3% (active) in the experiment on SK-MEL-2 melanoma; -22.3% (active) in the experiment on EKVX NSCLC. Besides, the growth was 4.67% (active) in the experiment on SN12C renal; -31.7% (active) in the experiment with UO-31 renal; 27.3% in the experiment with TK-10 renal; 3.28% (active) with ACHN renal; 6.18% (active) in the experiment with CAKI-1 renal; -87.8% (active) in the experiment with A498 renal. The growth is 10.6% in the experiment with CCRF-CEM leukemia and 3.44% (active) in the experiment with MOLT-4 leukemia.
